proKLK7 act: activates the human kallikrein-7 zymogen; P49862; purified proKLK7, EDANS-DABCYL substrate fluorescence; 100% is mature enzyme control, 0% vehicle; activation, % at 7 µM; 370,000 compounds, 0.9% hits; AID 652039;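 active means activation above the mean of all tested compounds plus 3 SD, computed per campaign excluding outliers beyond control limits, cut at about 13% in these data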
ADAM17 inh: inhibitors of human ADAM17; inhibition, % at 6.95 µM; recombinant ADAM17, EDANS/DABCYL FRET peptide cleavage; P78536; 370,000 compounds, 0.83% hits;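 active means inhibition above the mean of compounds lying between control limits plus 3 SD, set per campaign, cut at about 8.5% in these data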
PLCb3 inh: inhibitors of human phospholipase C beta3. 370,000 compounds, 0.18% hits. Q01970. inhibition, % at 12.2 µM. Purified PLC-beta3, fluorogenic substrate, fluorescence
ADAM10 inh: ADAM10 inhibition, QFRET primary screen; inhibition, % at 7 µM; recombinant ADAM10, EDANS/DABCYL FRET peptide cleavage, 3 h; 370,000 compounds, 0.62% hits; O14672; AID 720582;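 active means inhibition above a per-campaign cutoff equal to the mean of compounds falling between control-based bounds plus 3 SD, cut at about 20% in these data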
PLCg1 inh: blocks human PLC-gamma1 enzyme activity; purified PLC-gamma1, fluorogenic substrate, fluorescence; 370,000 compounds, 0.84% hits; AID 720700; inhibition, % at 12.2 µM; in the data active means inhibition above about 9.5%
ADAM10 confirm: confirmation of inhibitors of human ADAM10; shares compounds with ADAM10 inh; ADAM10 QFRET peptide cleavage, EDANS fluorescence; inhibition, % at 6.95 µM; 2,100 compounds, 1% hits;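 active means inhibition above about 20% chosen separately for each screening run, limit read from the data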
ADAM17 counter: counter-screen for ADAM10 exosite inhibitors: inhibitors of human ADAM17; shares compounds with ADAM10 inh; ADAM17 QFRET peptide cleavage, EDANS fluorescence; inhibition, % at 6.95 µM; 2,100 compounds, 0.5% hits; AID 743214;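 active means mean triplicate inhibition above the solvent-only control wells' mean plus 3 SD, cut at about 12% in these data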
ADAM10 counter: ADAM10 inhibition, counter-screen for ADAM17 exosite hits; shares compounds with ADAM17 inh; recombinant ADAM10, EDANS/DABCYL FRET peptide cleavage, 3 h; inhibition, % at 6.95 µM; 2,900 compounds, 47% hits; AID 743256;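 active means mean inhibition over the triplicate runs exceeds the activity threshold set in the earlier primary screen, cut at about 20% in these data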
ADAM17 confirm: confirmation of inhibitors of human ADAM17 | recombinant ADAM17, EDANS/DABCYL QFRET peptide cleavage | AID 743257 | shares compounds with ADAM17 inh | inhibition, % at 6.95 µM | 2,900 compounds, 65% hits;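 active means mean inhibition across replicates above the hit cutoff set in the primary screen, cut at about 8.5% in these data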
PLCg1 ctr: counter-screen for PLC-beta3 inhibitors: inhibitors of human PLC-gamma1; inhibition, % at 12.3 µM; purified PLC-gamma1, fluorogenic substrate, fluorescence; shares compounds with PLCg1 inh; 3,300 compounds, 3.1% hits; in the data active means inhibition above about 9.5%
PLCbeta3 conf: human PLC-beta3 inhibition, confirmation; shares compounds with PLCg1 inh; purified PLC-beta3, fluorogenic substrate fluorescence; inhibition, % at 12.3 µM; 3,300 compounds, 1% hits; AID 743261
Numbers stand for hits; - = inactive; . = no result shown. The list is not random: actives were taken first. Their share in the collection is about 2.9%. Unless noted, no stated cut-off is given here; in the data, active means inhibition above about 11%; inactive means the rest.

SMILES | proKLK7 act | ADAM17 inh | PLCb3 inh | ADAM10 inh | PLCg1 inh | ADAM10 confirm | ADAM17 counter | ADAM10 counter | ADAM17 confirm | PLCg1 ctr | PLCbeta3 conf
COc1ccc(CC(=O)N/N=C/c2cccn2-c2ccc([N+](=O)[O-])cc2)cc1OC | - | - | - | 21 | 12 | - | - | . | . | - | -
CC1(C)CC(NC(=O)C2CCN(S(=O)(=O)c3ccccc3C(F)(F)F)CC2)CC(C)(C)N1 | - | - | - | - | - | . | . | . | . | . | .
CN1C(=O)c2cc(NS(=O)(=O)c3ccc(F)cc3)ccc2OC[C@H]2O[C@@H](CC(=O)NCC(F)(F)F)CC[C@@H]21 | - | - | - | 26 | 12 | - | - | . | . | 13 | 17
CCc1ccc(NC(=O)C2=CC(c3cccs3)=NS(=O)(=O)N2C)cc1 | - | 18 | - | 29 | 16 | - | - | 23 | 13 | - | -
Cc1cc(NC(=O)c2ccc(F)cc2)n(-c2ccccc2)n1 | - | - | - | - | - | . | . | . | . | . | .
COCCn1c(SCC(=O)N2CCCC2)nc2c(c1=O)SCC2 | - | - | 11 | 21 | - | - | - | . | . | - | -
CCN(CC)S(=O)(=O)c1cc([N+](=O)[O-])ccc1NNC(=O)Nc1ccccc1OC | - | 10 | - | 26 | 10 | - | - | - | - | - | -
Nc1ccc2c(c1)Cc1cc(N)c(Cl)cc1-2 | - | 12.1 | - | 27.2 | - | - | - | - | - | . | .
N#CC1=C(N)C(C#N)(C#N)[C@H](c2cccnc2)[C@H]2CN(C(=O)OCc3ccccc3)CC=C12 | - | - | - | - | - | . | . | . | . | . | .
COc1cccc(CN(C)Cc2cc(=O)oc3c(C)c(C)ccc23)c1 | - | - | - | - | - | . | . | . | . | . | .
O=C(/C=C/c1ccc(Cl)cc1)N1CCN(c2c(Cl)cccc2[N+](=O)[O-])CC1 | - | 12 | - | 23 | 17 | - | - | - | 8.7 | - | -
Cc1ccc(OCC(=O)Nc2nnc(S(=O)(=O)N3CCCCCC3)s2)cc1 | - | - | - | - | - | . | . | . | . | . | .
COc1ccc(-c2c(C(F)(F)F)oc3c(CN4CCN(C)CC4)c(O)ccc3c2=O)cc1 | - | - | - | - | - | . | . | . | . | . | .
CCOC(=O)C1(C)CCN1C(=O)c1ccc(SC(F)(F)F)cc1 (stereo unspecified) | - | - | - | - | - | . | . | . | . | . | .
COc1ccc2nc(Cl)cc(Cl)c2c1 | - | - | - | - | - | . | . | . | . | . | .
COc1ccc(N(C(=O)c2cc3ccccc3oc2=O)C2C=CS(=O)(=O)C2)c(OC)c1 (stereo unspecified) | - | - | - | - | - | . | . | . | . | . | .
Cc1ccc(CN2CC(N3CCN(C)CC3)CS2(=O)=O)cc1 (stereo unspecified) | - | - | - | - | - | . | . | . | . | . | .
CC1(Cc2ccccc2OC(F)(F)F)C(=O)Nc2ccc(-c3ccsc3)cc21 (stereo unspecified) | - | 10 | - | 30 | 11 | - | - | 24 | 14 | - | -
COc1cc(/C=N/NC(=O)c2ccc(C)nc2)cc([N+](=O)[O-])c1O | - | - | - | 22 | 9.9 | - | - | . | . | - | -
Cc1ccccc1C(=O)NC1CCN(Cc2nnnn2C(C)(C)C)CC1 | - | - | - | - | - | . | . | . | . | . | .
COc1ccc(N=C2SC(CC(=O)Nc3ccccc3)C(=O)N2Cc2ccco2)cc1 (stereo unspecified) | - | 9.3 | 11 | 28 | - | - | - | 20 | 14 | - | -
CC1=NN(C(C#N)c2ccccc2)C(c2ccccc2)C1 (stereo unspecified) | - | - | - | - | - | . | . | . | . | . | .
Cc1cc(Nc2ccc(Cl)cc2)n(-c2cccc(Cl)c2)n1 | - | 9.8 | - | 24 | 12 | - | - | - | 11 | - | -
COC(=O)c1ccc(Cl)c(NC(=O)CN(c2ccc(OC)cc2)S(=O)(=O)c2ccccc2)c1 | - | 18 | - | 35 | 13 | - | - | 26 | 16 | - | -
O=C(CSC1CS(=O)(=O)c2cc([N+](=O)[O-])ccc21)NNC(=O)c1ccccc1 (stereo unspecified) | - | - | - | 24 | 10.0 | - | - | . | . | - | -
SMILES | proKLK7 act | ADAM17 inh | PLCb3 inh | ADAM10 inh | PLCg1 inh | ADAM10 confirm | ADAM17 counter | ADAM10 counter | ADAM17 confirm | PLCg1 ctr | PLCbeta3 conf
COc1ccccc1NC(=O)CNC(c1ccccc1)c1ccccc1 | - | 9.0 | - | 29 | 13 | - | - | 20 | 11 | - | -
CCN(CC)C(=O)Cn1c(=O)n(-c2ccccc2)c(=O)n1CC(=O)N(CC)CC | - | - | - | - | - | . | . | . | . | . | .
COc1ccccc1-c1cc(N)n(S(=O)(=O)c2cccc3nsnc23)n1 | - | - | - | 23 | 12 | - | - | . | . | - | -
CCn1c(C)c(C)c2cc(C(=O)N3CCN(c4ccccc4)CC3)ccc21 | - | - | - | - | - | . | . | . | . | . | .
CSCCC(NC(=O)c1ccccc1Cl)C(=O)N1CCC1 (stereo unspecified) | - | - | - | - | - | . | . | . | . | . | .
O=C(O)c1ccccc1NS(=O)(=O)c1ccc(NNC(=S)Nc2ccc(OC(F)F)cc2)c([N+](=O)[O-])c1 | - | 11 | - | 24 | 14 | - | - | - | 12 | 17 | -
CC(C)(C)Nc1scc(-c2ccccc2)[n+]1-c1ccccc1 | - | - | - | 42 | 9.7 | - | - | . | . | - | -
Clc1ccccc1CSc1nnc(-c2ccccn2)n1Cc1ccco1 | - | - | - | 21 | 12 | - | - | . | . | - | -
Cc1ccc(C)c(NC(=O)CSc2nc3c(c(=O)n2C)SC(C)C3)c1 (stereo unspecified) | - | - | - | - | - | . | . | . | . | . | .
CC(C)CC(COCc1cccc(C(F)(F)F)c1)N1CCN(C(=O)c2cccc(C(F)(F)F)c2)CCC1=O (stereo unspecified) | - | - | - | 21 | 9.6 | - | - | . | . | - | -
O=C(OCc1ccccc1Cl)c1cc([N+](=O)[O-])ccc1N1CCOCC1 | - | - | - | 20 | 14 | - | - | . | . | - | -
COC(=O)c1ccc(CN(c2ccc(C(=O)O)c(O)c2)S(=O)(=O)c2ccc(Cl)c([N+](=O)[O-])c2)cc1 | - | 11 | - | 23 | - | - | - | 39 | 23 | . | .
COCCn1c(NCc2ccc(C)cc2)nc2c1c(=O)[nH]c(=O)n2C | - | - | - | - | - | . | . | . | . | . | .
